The values below come from PubChem BioAssay AID504766 (The Scripps Research Institute Molecular Screening Center, 2011).

Among all 340,000 compounds or so, about 3,400 (1%) were called active.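 The calls were made as follows: active = inhibition above the mean over all tested compounds plus 3 SD (cut at about 4.2% in these data); inactive = the rest.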 This excerpt belongs to a sample that is enriched for actives.

The target in the assay is Nuclear receptor subfamily 0 group B member 1 (Homo sapiens) (UniProt P51843). The experiment in a line: DAX1 (NR0B1) inhibitors, primary screen, cell-based, HEK293, Gal4-DAX1, luciferase luminescence (AID 504766).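 Also: 0% = DAX1-transfected cells with DMSO and 100% = empty-vector control cells with DMSO; inhibition shows as a rise in luminescence from relieved DAX1 repression.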 Conditions: HEK293 Gal4-DAX1 luciferase reporter, at 6.75 µM, hits give high values.
Chain of Nuclear receptor subfamily 0 group B member 1 (Homo sapiens) (P51843 207-470 limits assumed): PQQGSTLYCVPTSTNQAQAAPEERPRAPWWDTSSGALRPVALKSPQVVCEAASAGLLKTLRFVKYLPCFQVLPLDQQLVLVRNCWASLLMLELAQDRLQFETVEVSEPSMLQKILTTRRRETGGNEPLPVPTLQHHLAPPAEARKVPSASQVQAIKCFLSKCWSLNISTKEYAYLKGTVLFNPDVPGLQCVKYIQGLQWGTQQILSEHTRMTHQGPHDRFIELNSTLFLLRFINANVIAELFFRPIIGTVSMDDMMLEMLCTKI
`CC1C(=O)OC2CCN3CC=C(COC(=O)C(C)(O)C1(C)O)C23` (stereo not given): the inhibition – broadly, the relative decrease from the control value, in per cent – was 6.45% (active). Turning to `CN(C)c1nc(N(C)C)nc(N(C#N)CCCl)n1`, the inhibition was -0.78% (inactive). `C=Cn1ccnc1P(=S)(c1cc(N(CC)CC)ns1)c1nccn1C=C`: the inhibition was 0.78% (inactive). As for `O=C(c1ccccc1[N+](=O)[O-])N1CCC2(CC1)OCCO2`, the inhibition was 5.98% (active). With `O=C(c1cc(S(=O)(=O)N2CCOCC2)ccc1F)N1CCC2(CC1)OCCO2`, the inhibition is 0.34% (inactive).

Consider `C[C@]12CC[C@H](O)CC1=C([N+](=O)[O-])CC1C2CC[C@@]2(C)C1CC[C@@H]2O` (stereo not given in full), for which the inhibition is 0.51% (inactive).

As to `O=C(N/N=C/c1c(O)n(Cc2ccccc2)c(=O)[nH]c1=O)c1ccccc1`, the inhibition was 0.57% (inactive). In the case of `CN1CCc2cc3c(cc2[C@H]1[C@@H]1OC(=O)c2c1ccc1c2OCO1)OCO3`, the inhibition is 1.17% (inactive). The figure for `CC(=O)OC1C2(CC3N4C(=O)C5(CO)SSC4(CC31O)C(=O)N5C)OC(C)C(C)(C)C2=O` (stereo not given) is -6.61% (inactive); for `O=C(NCC1=C(c2ccc3ccccc3c2)C[C@@H]2CC[C@H]1N2Cc1ccco1)c1cccs1` it is 0.9% (inactive). As to `O=C(c1cc(-c2ccncc2)nc2ccccc12)N1CCC2(CC1)OCCO2`, the inhibition was 1.03% (inactive). Regarding `CC/C(=N\NC(=O)c1ccccc1O)c1c(O)n(Cc2ccccc2)c(=O)[nH]c1=O`, the inhibition is 4.6% (active). Regarding `O=C1NC(=O)C(CCOc2ccccc2)(CCc2ccccc2)C(=O)N1`, the inhibition is -0.23% (inactive).

`Cc1nc2ccccn2c1P(=S)(N1CCCCC1)N1CCCCC1`: the inhibition was -0.88% (inactive).

In the case of `CNCC(O)c1cc(F)c(OCc2ccccc2)c(OCc2ccccc2)c1F` (stereo not given), the inhibition is -0.1% (inactive). With `COC(=O)C1=C(c2ccc(F)cc2F)C[C@@H]2CC[C@H]1N2C(=O)NC1CC1`, the inhibition was 1.3% (inactive).

`CCC(C)n1c(O)c(/C=N/Nc2nc3c(c(=O)n(C)c(=O)n3C)n2C)c(=O)[nH]c1=S` (stereo not given): the inhibition is 4.71% (active). The value for `Cc1ccc(OC(=O)N(C)C[C@@H]2OCc3cnnn3CCCC(=O)N([C@H](C)CO)C[C@@H]2C)cc1` was 1.2% (inactive). The figure for `COc1ccc(-c2nn(CCC#N)cc2C(=O)O)cc1` is 0.78% (inactive).

With `Cc1cccc(NC(=O)N2CC3CC(C2)c2cccc(=O)n2C3)c1` (stereo not given), the inhibition is -0.11% (inactive). For `COC(=O)C1=C(c2ccc3ccccc3c2)C[C@@H]2CC[C@H]1N2C(=O)NCCO`, the inhibition is -0.02% (inactive). Take `COc1cc2nc(N3CCN(C(=O)[C@@H]4CCCO4)CC3)nc(N)c2cc1OC`: the inhibition is -1.49% (inactive). As for `N=c1ccccn1Cc1ccccc1`, the inhibition is 4.71% (active). `COC(=O)C1=C(c2cccc(OCc3ccccc3)c2)C[C@@H]2CC[C@H]1N2C(=O)NCc1ccc(Br)cc1`: the inhibition was -1.05% (inactive). As to `CN(C)CC1CCCCC1OC(=O)c1ccc(Cl)c(Cl)c1` (stereo not given), the inhibition was 1.17% (inactive). Regarding `CC(=CCOc1ccc2ccc(=O)oc2c1)C1=CC(=O)C(C)(C)O1`, the inhibition is -1.41% (inactive). For `CCC(=NCc1ccco1)c1c(O)n(Cc2ccccc2)c(=O)[nH]c1=O`, the inhibition is -0.6% (inactive). As for `CC(C(=O)Nc1ccc(Cl)cc1Cl)N1CC=C(c2ccccc2)CC1` (stereo not given), the inhibition is 0.95% (inactive). The value for `Fc1ccc(C2N3CCCN23)cc1` (stereo not given) was 6.8% (active); that for `O=C(CCC(=O)N1C[C@H]2C[C@@H](C1)c1cccc(=O)n1C2)NCc1ccccc1C(F)(F)F` was 0.36% (inactive).
